Measurements taken from PubChem BioAssay.
Counter-ions that a name gives are not always drawn. Values without a mark were called inactive.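 The calls were made as follows: active = at least 20% inhibition of 6-phosphogluconate dehydrogenase activity; inactive = the rest.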 Where a SMILES comes first, the peptide text is derived from it. The star is where a group is joined. Tfa = O=C(C(F)(F)F)*

Biological target: 6-phosphogluconate dehydrogenase, decarboxylating (Homo sapiens) (UniProt P52209)
Test: inhibition of human phosphogluconate dehydrogenase – biochemical, recombinant enzyme, NADPH absorbance, primary screen (AID 1159550)
Details: recombinant 6PGD, NADPH absorbance 341 nm; at 10 µM; active compounds read high

6-phosphogluconate dehydrogenase, decarboxylating (Homo sapiens), sequence (P52209 whole entry, looked up): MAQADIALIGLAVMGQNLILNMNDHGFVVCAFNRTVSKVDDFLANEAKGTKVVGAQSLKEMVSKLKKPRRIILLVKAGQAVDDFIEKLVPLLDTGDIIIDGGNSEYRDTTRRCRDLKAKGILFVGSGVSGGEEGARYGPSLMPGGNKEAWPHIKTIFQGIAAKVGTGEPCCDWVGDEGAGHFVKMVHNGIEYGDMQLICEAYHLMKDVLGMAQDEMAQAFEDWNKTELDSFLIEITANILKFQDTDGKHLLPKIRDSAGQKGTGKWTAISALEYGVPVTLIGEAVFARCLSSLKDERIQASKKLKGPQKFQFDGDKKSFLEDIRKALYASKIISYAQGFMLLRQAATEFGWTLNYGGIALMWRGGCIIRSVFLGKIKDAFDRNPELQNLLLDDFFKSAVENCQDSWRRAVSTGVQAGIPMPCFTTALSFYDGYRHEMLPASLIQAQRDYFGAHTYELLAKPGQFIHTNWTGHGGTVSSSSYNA

Point of comparison: `C#CC1(O)CCC2C3CCc4cc(O)ccc4C3CCC21C` (stereo not drawn), inhibition 14.4%. Against it:
- CCOC(=O)C(=O)C1(C(=O)OCC)Oc2cc(OC)cc(OC)c2C(=O)C1c1ccccc1 (stereo not drawn) — lower, 14.2%
- CC(=O)[C@H]1CC[C@H]2[C@@H]3CC(=O)C4=CC(=O)CC[C@]4(C)[C@H]3CC[C@]12C — lower, -2.73%
- CC1(C)CC2C1CC[C@]1(CBr)CCC3C(CC(=O)O)C(=O)O[C@@]32C1 (stereo partly drawn) — higher, 14.7%
- CC(=O)OC1CCC2(C)C3=C(CC[C@H]2C1(C)C)[C@@]1(C)CC[C@@H]([C@@H](C)CCC=C(C)C)[C@]1(C)CC3 (stereo partly drawn) — lower, -9.29%
- CCN1CC2CCC(OC)C34C2C(O)C2(OCOC25CC(OC)C2CC3(O)C5C2OC)C14 (stereo not drawn) — lower, 4.26%
- CC(C)[C@H](NC(=O)[C@H](Cc1ccc(O)cc1)NC(=O)[C@@H](NC(=O)C(F)(F)F)C(C)C)C(=O)O (Tfa-Val-Tyr-Val-OH) — lower, -6.07%
- COC(=O)C[C@H]1C(C)(C)C(=O)[C@@H]2CC3=C4CC(=O)O[C@@H](c5ccoc5)[C@]4(C)CC[C@@H]3C1(C)C2=O — lower, -2.15%
